Experimental findings from the supplement of paper PMC10849652 are described below.

Of roughly 8,800 targets only a part is listed; those with a hit were picked by preference. About 0.5% of all pairs of compound and target were hits. Unmarked numbers belong to inactive results.

UniProt Q92879, sequence (Q92879 whole entry, looked up): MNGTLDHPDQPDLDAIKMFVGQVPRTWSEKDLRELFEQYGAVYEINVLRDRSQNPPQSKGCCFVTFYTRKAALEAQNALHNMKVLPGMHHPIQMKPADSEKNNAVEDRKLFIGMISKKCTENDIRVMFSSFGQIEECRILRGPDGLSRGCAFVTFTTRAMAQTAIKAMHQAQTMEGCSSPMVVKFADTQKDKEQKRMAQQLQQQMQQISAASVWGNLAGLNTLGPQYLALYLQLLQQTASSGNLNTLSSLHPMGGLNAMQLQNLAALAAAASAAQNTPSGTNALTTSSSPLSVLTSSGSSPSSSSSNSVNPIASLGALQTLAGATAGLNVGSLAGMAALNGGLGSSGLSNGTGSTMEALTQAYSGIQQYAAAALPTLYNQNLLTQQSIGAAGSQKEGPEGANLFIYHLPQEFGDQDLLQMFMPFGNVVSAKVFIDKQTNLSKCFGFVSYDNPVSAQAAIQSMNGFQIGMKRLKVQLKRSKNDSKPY
UniProt Q96A33, sequence (Q96A33 whole entry, looked up): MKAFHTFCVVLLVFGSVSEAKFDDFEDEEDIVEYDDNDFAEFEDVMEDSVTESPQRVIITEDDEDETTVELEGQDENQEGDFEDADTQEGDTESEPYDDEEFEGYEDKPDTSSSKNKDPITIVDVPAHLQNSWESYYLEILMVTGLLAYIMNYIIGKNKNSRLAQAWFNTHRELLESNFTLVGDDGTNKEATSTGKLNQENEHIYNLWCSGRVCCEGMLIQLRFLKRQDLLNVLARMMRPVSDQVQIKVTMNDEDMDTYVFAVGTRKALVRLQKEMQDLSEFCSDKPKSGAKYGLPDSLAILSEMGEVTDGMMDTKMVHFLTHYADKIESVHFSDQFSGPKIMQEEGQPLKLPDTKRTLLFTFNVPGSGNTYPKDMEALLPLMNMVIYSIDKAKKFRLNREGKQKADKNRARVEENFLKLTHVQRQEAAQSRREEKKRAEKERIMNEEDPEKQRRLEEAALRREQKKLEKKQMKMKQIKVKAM
UniProt P54132, sequence (P54132 whole entry, looked up): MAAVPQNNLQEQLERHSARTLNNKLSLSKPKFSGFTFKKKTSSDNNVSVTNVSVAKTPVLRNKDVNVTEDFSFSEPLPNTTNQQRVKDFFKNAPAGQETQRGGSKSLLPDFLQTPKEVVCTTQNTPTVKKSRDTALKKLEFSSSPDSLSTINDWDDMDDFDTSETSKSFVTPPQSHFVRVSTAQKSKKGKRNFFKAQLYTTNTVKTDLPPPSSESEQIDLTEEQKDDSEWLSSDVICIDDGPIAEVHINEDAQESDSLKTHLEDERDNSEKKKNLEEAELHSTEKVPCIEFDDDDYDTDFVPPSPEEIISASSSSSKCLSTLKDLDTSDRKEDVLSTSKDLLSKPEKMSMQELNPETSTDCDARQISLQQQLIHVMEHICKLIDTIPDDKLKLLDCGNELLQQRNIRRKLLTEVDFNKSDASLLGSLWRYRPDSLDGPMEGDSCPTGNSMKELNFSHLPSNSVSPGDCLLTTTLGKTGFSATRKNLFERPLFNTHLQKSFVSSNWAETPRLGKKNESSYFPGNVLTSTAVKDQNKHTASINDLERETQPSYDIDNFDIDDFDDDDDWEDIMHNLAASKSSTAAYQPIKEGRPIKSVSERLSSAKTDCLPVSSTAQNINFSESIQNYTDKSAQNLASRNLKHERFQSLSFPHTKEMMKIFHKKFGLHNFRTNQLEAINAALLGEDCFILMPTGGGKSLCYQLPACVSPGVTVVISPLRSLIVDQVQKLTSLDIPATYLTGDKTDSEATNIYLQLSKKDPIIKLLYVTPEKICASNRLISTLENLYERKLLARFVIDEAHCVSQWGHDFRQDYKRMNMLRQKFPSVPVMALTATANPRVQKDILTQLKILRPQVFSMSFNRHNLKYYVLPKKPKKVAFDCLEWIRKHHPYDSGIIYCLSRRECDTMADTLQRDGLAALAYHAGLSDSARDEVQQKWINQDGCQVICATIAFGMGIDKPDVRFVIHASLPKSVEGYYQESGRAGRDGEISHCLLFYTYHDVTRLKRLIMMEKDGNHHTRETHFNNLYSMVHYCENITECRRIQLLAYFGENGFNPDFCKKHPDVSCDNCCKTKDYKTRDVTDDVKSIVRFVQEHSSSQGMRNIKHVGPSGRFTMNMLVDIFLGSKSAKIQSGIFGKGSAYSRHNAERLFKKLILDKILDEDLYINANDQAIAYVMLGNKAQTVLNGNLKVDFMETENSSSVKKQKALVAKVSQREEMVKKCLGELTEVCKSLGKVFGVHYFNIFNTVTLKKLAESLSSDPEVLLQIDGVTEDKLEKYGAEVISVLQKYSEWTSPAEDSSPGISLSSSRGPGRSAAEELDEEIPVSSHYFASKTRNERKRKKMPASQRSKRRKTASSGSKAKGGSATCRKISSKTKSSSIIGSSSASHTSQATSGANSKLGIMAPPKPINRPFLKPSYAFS
UniProt P21953, sequence (P21953 whole entry, looked up): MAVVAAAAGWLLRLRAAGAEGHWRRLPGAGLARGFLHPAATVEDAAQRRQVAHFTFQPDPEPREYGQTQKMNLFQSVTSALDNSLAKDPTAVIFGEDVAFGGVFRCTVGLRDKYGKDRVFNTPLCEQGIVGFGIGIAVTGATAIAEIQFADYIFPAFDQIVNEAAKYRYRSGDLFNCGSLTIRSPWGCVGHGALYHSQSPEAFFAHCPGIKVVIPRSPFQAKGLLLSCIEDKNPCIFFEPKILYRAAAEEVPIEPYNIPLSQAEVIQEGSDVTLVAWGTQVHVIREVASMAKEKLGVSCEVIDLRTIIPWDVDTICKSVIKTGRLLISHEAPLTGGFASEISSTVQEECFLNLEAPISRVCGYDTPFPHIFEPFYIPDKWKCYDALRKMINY
UniProt Q86WR0, sequence (Q86WR0 whole entry, looked up): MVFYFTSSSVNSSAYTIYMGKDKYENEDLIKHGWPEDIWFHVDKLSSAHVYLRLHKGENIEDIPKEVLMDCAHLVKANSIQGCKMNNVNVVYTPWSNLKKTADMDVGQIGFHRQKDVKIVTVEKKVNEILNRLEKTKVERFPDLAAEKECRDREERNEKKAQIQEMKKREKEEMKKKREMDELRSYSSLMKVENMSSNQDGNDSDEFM
UniProt Q14839, sequence (Q14839 whole entry, looked up): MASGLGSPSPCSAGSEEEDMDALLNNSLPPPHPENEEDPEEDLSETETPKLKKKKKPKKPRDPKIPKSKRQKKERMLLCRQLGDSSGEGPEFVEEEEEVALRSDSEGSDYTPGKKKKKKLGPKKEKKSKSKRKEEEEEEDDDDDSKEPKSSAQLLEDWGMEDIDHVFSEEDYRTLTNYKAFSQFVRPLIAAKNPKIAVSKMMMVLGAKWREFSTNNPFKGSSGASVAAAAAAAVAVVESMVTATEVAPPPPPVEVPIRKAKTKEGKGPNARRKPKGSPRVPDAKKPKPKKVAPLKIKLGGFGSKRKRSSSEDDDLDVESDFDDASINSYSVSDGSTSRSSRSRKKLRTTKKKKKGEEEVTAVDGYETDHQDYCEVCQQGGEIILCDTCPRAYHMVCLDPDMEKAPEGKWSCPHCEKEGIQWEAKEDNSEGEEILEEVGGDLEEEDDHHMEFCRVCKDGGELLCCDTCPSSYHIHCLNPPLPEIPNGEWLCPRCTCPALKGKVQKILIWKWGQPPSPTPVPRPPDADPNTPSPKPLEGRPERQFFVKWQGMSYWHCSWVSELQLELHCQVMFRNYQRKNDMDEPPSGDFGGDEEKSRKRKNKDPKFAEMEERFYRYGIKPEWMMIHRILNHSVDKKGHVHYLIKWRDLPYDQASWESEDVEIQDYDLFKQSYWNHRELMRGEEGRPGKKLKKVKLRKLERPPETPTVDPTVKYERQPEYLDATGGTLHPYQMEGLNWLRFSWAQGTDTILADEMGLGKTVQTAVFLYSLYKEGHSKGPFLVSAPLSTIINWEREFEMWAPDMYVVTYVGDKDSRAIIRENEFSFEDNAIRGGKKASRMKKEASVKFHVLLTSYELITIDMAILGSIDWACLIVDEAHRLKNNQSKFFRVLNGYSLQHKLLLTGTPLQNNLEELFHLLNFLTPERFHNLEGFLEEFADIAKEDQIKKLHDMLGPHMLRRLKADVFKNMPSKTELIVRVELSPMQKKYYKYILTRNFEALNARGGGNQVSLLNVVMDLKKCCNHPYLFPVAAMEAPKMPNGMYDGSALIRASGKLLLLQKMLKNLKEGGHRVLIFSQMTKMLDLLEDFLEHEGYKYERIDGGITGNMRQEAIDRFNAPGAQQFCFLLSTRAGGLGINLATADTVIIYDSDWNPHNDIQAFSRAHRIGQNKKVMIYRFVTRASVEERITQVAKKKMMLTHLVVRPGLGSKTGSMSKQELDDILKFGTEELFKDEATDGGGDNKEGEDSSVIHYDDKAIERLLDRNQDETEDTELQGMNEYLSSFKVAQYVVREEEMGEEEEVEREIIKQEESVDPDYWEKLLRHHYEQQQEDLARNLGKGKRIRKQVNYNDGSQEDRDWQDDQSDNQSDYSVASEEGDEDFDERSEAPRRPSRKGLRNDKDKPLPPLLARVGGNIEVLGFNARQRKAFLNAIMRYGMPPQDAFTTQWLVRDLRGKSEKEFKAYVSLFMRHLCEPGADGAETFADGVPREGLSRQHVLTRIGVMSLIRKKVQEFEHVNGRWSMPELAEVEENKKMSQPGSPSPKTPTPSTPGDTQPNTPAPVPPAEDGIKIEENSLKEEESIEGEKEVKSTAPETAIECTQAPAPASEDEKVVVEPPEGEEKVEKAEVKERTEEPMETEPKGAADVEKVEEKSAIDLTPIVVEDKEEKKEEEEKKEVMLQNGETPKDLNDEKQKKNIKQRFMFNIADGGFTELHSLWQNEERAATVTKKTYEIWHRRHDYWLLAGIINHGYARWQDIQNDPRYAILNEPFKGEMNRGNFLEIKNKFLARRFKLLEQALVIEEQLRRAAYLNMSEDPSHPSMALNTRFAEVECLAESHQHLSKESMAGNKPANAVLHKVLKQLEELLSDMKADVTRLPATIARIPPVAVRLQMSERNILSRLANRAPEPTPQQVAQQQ
UniProt Q9Y6H1, sequence (Q9Y6H1 whole entry, looked up): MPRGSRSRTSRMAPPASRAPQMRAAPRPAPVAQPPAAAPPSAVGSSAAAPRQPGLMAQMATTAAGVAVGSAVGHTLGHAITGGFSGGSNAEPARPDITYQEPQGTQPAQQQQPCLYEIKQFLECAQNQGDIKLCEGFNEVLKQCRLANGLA

Compound in the assay: CNC(=O)c1ccc(Nc2ncc(C(F)(F)F)c(NCc3nccnc3N(C)S(C)(=O)=O)n2)cc1 [defactinib]
Briefly: log2 fold change, soluble protein after heating vs DMSO (PISA); higher = thermal stabilisation; K562 lysate, 10 uM; active = over 0.2 and 3.5 SD of the protein, either way, in both replicates (recomputed). In a few lines: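 Following dounce homogenisation of K562 pellets in PBS pH 7.4 with 1 mM MgCl2, crude extract at 1 mg/mL protein was incubated for 30 min with 10 μM compound. Aliquots were then heated for 3 min over 48°C-58°C and pooled, NP-40 was added to 0.5% at 4°C, and soluble protein was recovered as the supernatant at 21,000xg for 90 min. Channel-sum-equalised TMTpro 16plex LC-MS/MS quantified this protein. Each value, from duplicates, is a log-two fold change in thermal stability relative to solvent controls.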
As to BRD4 (UniProt O60885), the log2 fold change was -0.05.
For the target CAMKK1 isoform 2 (UniProt Q8N5S9), the log2 fold change is 0.051.
Consider ATG13 isoform 2 (UniProt O75143), for which the log2 fold change was 0.03.
For ATAD1 (UniProt Q8NBU5) the value was -0.054; for BSDC1 (UniProt Q9NW68), 0.031.
For the target ATP5PF isoform 2 (UniProt P18859), the log2 fold change was 0.071.
For CAD (UniProt P27708) the value was -0.022.
With CHCHD2 (UniProt Q9Y6H1) the figure was -0.079.
For CHCHD4 isoform 2 (UniProt Q8N4Q1) the value was -0.044; for CCNC (UniProt P24863), -0.073; for CELF2 isoform 3 (UniProt O95319), 0.018.
With CEP120 (UniProt Q8N960), the log2 fold change was -0.025.
CCDC25 (UniProt Q86WR0): the log2 fold change is -0.025.
For CELF1 isoform 4 (UniProt Q92879) the value was 0.049; for BNIP1 (UniProt Q12981), 0; for CHD5 (UniProt Q8TDI0), -0.042.
For ATP2B4 (UniProt P23634) the value was -0.043; for CANX isoform 2 (UniProt P27824), 0.002; for BCKDK (UniProt O14874), 0.029.
With CCAR2 (UniProt Q8N163), the log2 fold change was 0.018.
With CDC40 (UniProt O60508) the figure was -0.002.
With CDK5RAP2 (UniProt Q96SN8) the figure was 0.037.
With CD63 (UniProt P08962) the figure was 0.089; with ATR (UniProt Q13535), -0.07.
Turning to CCDC47 (UniProt Q96A33), the log2 fold change is 0.004.
Consider CCNA2 (UniProt P20248), for which the log2 fold change was 0.037.
Take CHD4 isoform 2 (UniProt Q14839): the log2 fold change was 0.007.
In the case of CENPQ (UniProt Q7L2Z9), the log2 fold change is -0.085.
With BLM (UniProt P54132) the figure was 0.031; with ATP6V0A2 (UniProt Q9Y487), 0.008; with BTAF1 (UniProt O14981), -0.013.
CDC42EP4 (UniProt Q9H3Q1): the log2 fold change was 0.033.
As for BMS1 (UniProt Q14692), the log2 fold change is 0.053.
For CDK9 isoform 2 (UniProt P50750) the value was 0.392 (active); for C12orf45 (UniProt Q8N5I9), -0.042.
With BCKDHB (UniProt P21953), the log2 fold change was -0.008.
On to CDC45 isoform 3 (UniProt O75419), for which the log2 fold change is 0.028.
For the target BUD23 isoform 3 (UniProt O43709), the log2 fold change was -0.046.
With CARD9 (UniProt Q9H257) the figure was 0.05.
